Measured values from PubChem BioAssay (EPA / NIEHS).
Calls of active or inactive are those of the source. The calls were made as follows: active = hit-call score of the fitted dose curve at least 0.9, where 1 is the maximum; inactive = score below 0.9.

read-out: Ezrin (EZR), EZR (gene 7430); assay: LTEA_HepaRG_EZR: Life Technologies and Expression Analysis (LTEA) Assay for Ezrin (EZR) using HepaRG (AID 2283491); settings: mRNA level, 48 h; actives raise or lower the signal
Procedure, shortened: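 HepaRG, 48 h chemical exposure, 8-pt half-log series from 100 uM, 0.5% DMSO vehicle, duplicates. Read-out: EZR mRNA by TaqMan qRT-PCR (Fluidigm array), housekeeping-normalized; bidirectional curve fit vs DMSO baseline.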

Cytochrome P450 3A7 (Homo sapiens), sequence (P24462 whole entry, looked up): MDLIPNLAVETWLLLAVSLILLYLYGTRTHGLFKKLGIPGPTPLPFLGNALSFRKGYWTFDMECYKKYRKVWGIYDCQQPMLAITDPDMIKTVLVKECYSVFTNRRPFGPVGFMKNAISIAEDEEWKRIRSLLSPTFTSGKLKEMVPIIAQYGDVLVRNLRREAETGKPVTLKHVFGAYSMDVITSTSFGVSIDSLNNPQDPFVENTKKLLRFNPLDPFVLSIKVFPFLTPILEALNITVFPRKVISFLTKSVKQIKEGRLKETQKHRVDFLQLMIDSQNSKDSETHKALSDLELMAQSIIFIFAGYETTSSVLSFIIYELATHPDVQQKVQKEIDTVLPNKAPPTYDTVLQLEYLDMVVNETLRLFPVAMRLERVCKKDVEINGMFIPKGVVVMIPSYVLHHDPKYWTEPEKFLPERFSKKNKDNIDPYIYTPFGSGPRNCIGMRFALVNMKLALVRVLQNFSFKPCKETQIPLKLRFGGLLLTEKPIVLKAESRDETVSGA

outcome, inactive:
CCCCOC(=O)c1ccc(O)cc1
O=c1ccc2ccccc2o1
CC(C)(c1cc(Br)c(O)c(Br)c1)c1cc(Br)c(O)c(Br)c1
CCOC(=O)O[C@H](C)OC(=O)c1ccc2c(c1)cc(C(=O)NC1CCN(C(C)C)CC1)n2Cc1cc(-c2ccc(Cl)s2)on1
C[C@]12CC[C@@H]3c4ccc(O)cc4CC[C@H]3[C@@H]1CCC2=O
Cc1occc1C(=O)Nc1ccc(C(=O)N2CCC(F)(F)/C(=C\C(=O)N3CCC(N4CCCCC4)CC3)c3ccccc32)cc1
COc1ccc2cc(S(=O)(=O)N[C@H](CC(=O)N[C@H](Cc3ccc(CN4[C@H](C)CCC[C@@H]4C)cc3)C(=O)N(C)C(C)C)c3ccc4c(c3)OCO4)ccc2c1
CCCCCCCC[Si](OCC)(OCC)OCC
O=C(O)c1ccccc1C(=O)OCc1ccccc1
Cc1oc2c(NC(=O)c3c(Cl)cccc3Cl)cccc2c1C(C)(C)O
Cc1ccc(C(C)C)cc1
O=CCCCC=O
CC(=O)N1CCN(c2ccc(OC[C@H]3CO[C@](Cn4ccnc4)(c4ccc(Cl)cc4Cl)O3)cc2)CC1
CCN(Cc1cccc(S(=O)(=O)O)c1)c1ccc(C(=C2C=CC(=[N+](CC)Cc3cccc(S(=O)(=O)O)c3)C=C2)c2ccccc2S(=O)(=O)[O-])cc1
O=C(O)Cn1c(=O)n(Cc2ccc(Br)cc2F)c(=O)c2ccc(Cl)cc21
CC/C(=C(/CC)c1ccc(O)cc1)c1ccc(O)cc1
O=C(Nc1ccc(Cl)cc1)Nc1ccc(Cl)c(Cl)c1
c1ccc2ccccc2c1
CO[C@H]1/C=C/O[C@@]2(C)Oc3c(C)c(O)c4c(O)c(c(/C=N/N5CCN(C)CC5)c(O)c4c3C2=O)NC(=O)/C(C)=C\C=C\[C@H](C)[C@H](O)[C@@H](C)[C@@H](O)[C@@H](C)[C@H](OC(C)=O)[C@@H]1C
CC(C)(C)c1cc(/C=C2\SC(N)=NC2=O)cc(C(C)(C)C)c1O
C[C@]12CC[C@@H]3c4ccc(O)cc4CC[C@H]3[C@@H]1CC[C@H]2O
Cc1cc2c(cc1C(F)(F)F)N(C(=O)Nc1ccc(Oc3cccnc3C)nc1)CC2
Clc1ccccc1C(c1ccccc1)(c1ccccc1)n1ccnc1
CCCCCCCCCCCO
CN1C(=O)N(c2ccccc2Br)Cc2cnc(Nc3ccc4c(c3)OCC(CO)O4)nc21 (configuration not stated)
Cc1c2ccccc2c(C)c2c1ccc1ccccc12
CC(C)(O)c1ccc(CNC(=O)c2cccnc2Oc2ccc3nonc3c2)cc1
Cc1cn([C@H]2C[C@H](N=[N+]=[N-])[C@@H](CO)O2)c(=O)[nH]c1=O
CCCCOC(=O)CC(CC(=O)OCCCC)(OC(C)=O)C(=O)OCCCC
CCCCCc1ccc(N)cc1
CCO[Si](CCCNC(N)=O)(OCC)OCC
O=C1c2ccccc2C(=O)N1CCc1noc(-c2ccc(CN3CCCCCC3)s2)n1

AC50, active:
CC1(C)NC(=O)N(c2ccc([N+](=O)[O-])c(C(F)(F)F)c2)C1=O 93 µM
CC(C)(C)c1csc(-c2cc3cc(OCc4ccccc4CC(=O)O)ccc3o2)n1 82.3 µM
CN(C)c1ccc(C(=C2C=CC(=[N+](C)C)C=C2)c2ccc(N(C)C)cc2)cc1 32 µM
COc1cc(C(=O)NC2CCN(C)CC2)ccc1Nc1ncc2c(n1)N(C1CCCC1)CC(F)(F)C(=O)N2C 28.7 µM
CN(C)C(=O)C1(N2CCCCC2)CCN(CC[C@@]2(c3ccc(Cl)c(Cl)c3)CN(C(=O)c3ccccc3)CCO2)CC1 60.6 µM

read-out: Cytochrome P450 3A7 (Homo sapiens) (UniProt P24462); assay: LTEA_HepaRG_CYP3A7: Life Technologies and Expression Analysis (LTEA) Assay for CYP3A7 using HepaRG (AID 2283492); settings: mRNA level, 48 h; actives raise or lower the signal
Procedure, shortened: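 HepaRG cells plated 48 h, then dosed in serum-free induction medium for 48 h at 8 concentrations (top 100 uM, half-log steps, 0.5% DMSO). CYP3A7 mRNA by qRT-PCR, normalised to ACTB/GAPDH/POLR2A; bidirectional fit versus DMSO.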

outcome, inactive:
CCCCOC(=O)c1ccc(O)cc1
O=c1ccc2ccccc2o1
CCOC(=O)O[C@H](C)OC(=O)c1ccc2c(c1)cc(C(=O)NC1CCN(C(C)C)CC1)n2Cc1cc(-c2ccc(Cl)s2)on1
CC1(C)NC(=O)N(c2ccc([N+](=O)[O-])c(C(F)(F)F)c2)C1=O
Cc1occc1C(=O)Nc1ccc(C(=O)N2CCC(F)(F)/C(=C\C(=O)N3CCC(N4CCCCC4)CC3)c3ccccc32)cc1
CCCCCCCC[Si](OCC)(OCC)OCC
O=C(O)c1ccccc1C(=O)OCc1ccccc1
Cc1ccc(C(C)C)cc1
O=CCCCC=O
CC(C)(C)c1csc(-c2cc3cc(OCc4ccccc4CC(=O)O)ccc3o2)n1
CCN(Cc1cccc(S(=O)(=O)O)c1)c1ccc(C(=C2C=CC(=[N+](CC)Cc3cccc(S(=O)(=O)O)c3)C=C2)c2ccccc2S(=O)(=O)[O-])cc1
CC/C(=C(/CC)c1ccc(O)cc1)c1ccc(O)cc1
CCCOC(=O)c1cc(O)c(O)c(O)c1
c1ccc2ccccc2c1
Cc1cc2c(cc1C(F)(F)F)N(C(=O)Nc1ccc(Oc3cccnc3C)nc1)CC2
Clc1ccccc1C(c1ccccc1)(c1ccccc1)n1ccnc1
CCCCCCCCCCCO
Cc1cn([C@H]2C[C@H](N=[N+]=[N-])[C@@H](CO)O2)c(=O)[nH]c1=O
CCCCOC(=O)CC(CC(=O)OCCCC)(OC(C)=O)C(=O)OCCCC
CCCCCc1ccc(N)cc1
CCO[Si](CCCNC(N)=O)(OCC)OCC
O=C1c2ccccc2C(=O)N1CCc1noc(-c2ccc(CN3CCCCCC3)s2)n1

AC50, active:
CC(C)(c1cc(Br)c(O)c(Br)c1)c1cc(Br)c(O)c(Br)c1 9.73 µM
COc1ccc2cc(S(=O)(=O)N[C@H](CC(=O)N[C@H](Cc3ccc(CN4[C@H](C)CCC[C@@H]4C)cc3)C(=O)N(C)C(C)C)c3ccc4c(c3)OCO4)ccc2c1 25.2 µM
Cc1oc2c(NC(=O)c3c(Cl)cccc3Cl)cccc2c1C(C)(C)O 31.6 µM
CC(C)(C)c1cc(/C=C2\SC(N)=NC2=O)cc(C(C)(C)C)c1O 27.6 µM
CN1C(=O)N(c2ccccc2Br)Cc2cnc(Nc3ccc4c(c3)OCC(CO)O4)nc21 (configuration not stated) 50 µM
Cc1c2ccccc2c(C)c2c1ccc1ccccc12 30.3 µM
CC(C)(O)c1ccc(CNC(=O)c2cccnc2Oc2ccc3nonc3c2)cc1 6.62 µM
CN(C)C(=O)C1(N2CCCCC2)CCN(CC[C@@]2(c3ccc(Cl)c(Cl)c3)CN(C(=O)c3ccccc3)CCO2)CC1 24.7 µM
